# Measured values reported in PubChem BioAssay (NCI).
# Where “and” joins values, the source holds several entries; their conditions need not be identical. Equal entries are not always repeated. The panel holds about 83,000 compounds, 20% with a hit somewhere; the sample as a whole holds those more often.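 Testing used 96-well plates and a 48-hour single-concentration exposure. Example: -40 means 40% of the starting cells died.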 A number with no mark means an inactive call. Calls of active or inactive are those of the source. Rule for the calls: active = growth percent below 10; inactive = the rest.
# Experiments:
# Assay in all cases: NCI-60 one-dose screen, 48 h (100 = growth as untreated, 0 = no growth, -100 = all killed)
# Conditions in all cases: 10 µM unless noted
# T-47D breast = tested on: T-47D breast
# BT-549 breast = tested on: BT-549 breast
# MDA-MB-435 melanoma = tested on: MDA-MB-435 melanoma
# SW-620 colon = tested on: SW-620 colon
# MCF7 breast = tested on: MCF7 breast
# HCT-116 colon = tested on: HCT-116 colon
# HCC-2998 colon = tested on: HCC-2998 colon
# KM12 colon = tested on: KM12 colon
Structure (SMILES),growth (T-47D breast),growth (BT-549 breast),growth (MDA-MB-435 melanoma),growth (SW-620 colon),growth (MCF7 breast),growth (HCT-116 colon),growth (HCC-2998 colon),growth (KM12 colon)
CN1CCN(CCNC(=O)c2cccc(CN3c4cccc5c4C(=Cc4cccnc43)N(C)C5=O)c2)CC1,34.8%,57.5%,39.8%,52.7%,16.6%,25.8%,39.8%,44.6%
COC(=O)/C=C1/SC(=Nc2ccc([N+](=O)[O-])cc2)N(CCc2c[nH]c3ccccc23)C1=O,46.5%,60.8%,55.5%,47.3%,20.1%,21.8%,78.3%,66.4%
COc1cc(-c2nc(SCCC(C)C)nc(Nc3ccc(F)cc3)c2C#N)cc(OC)c1OC,65.7%,74.9%,79.4%,80.1%,87%,22%,102%,78.6%
N#CC1=C(N)Oc2c(sc3c(Br)cccc23)C1c1ccccn1 (centres undefined),34.3%,31.4%,77.4%,34.8%,18.8%,27.9%,72.9%,34.9%
COc1ccc(-c2cc3cnc4ccccc4c3oc2=O)cc1,87.1%,101%,98.6%,95.8%,86.9%,93.3%,89.2%,103%
CCN1CCN(CC(=O)Nc2nc3ccc(NCc4ccc(C)cc4)cc3s2)CC1,50.7%,88%,-41.8% (active),44.2%,35.6%,13%,80.9%,73%
O=C1OCC2=C1C(c1cccc(C(F)(F)F)c1)c1cc3c(cc1N2CCO)OCCO3 (centres undefined),51%,41.7%,-41.1% (active),24.5%,23.1%,10.3%,8.81% (active),16.9%
O=C1/C(=C/c2ccc(-c3ccccc3C(F)(F)F)o2)SC(=S)N1CCc1ccc(O)cc1,34.8%,61.7%,-14.4% (active),32.1%,27.7%,33.9%,81.1%,28.2%
Nc1ccc(S(=O)(=O)c2ccc(N)cc2)cc1,104% and 100%,104% and 110%,94.6%,108% and 92.5%,99.5% and 104%,107% and 94.9%,98% and 108%,106% and 109%
CC[C@@H]1NC(=O)[C@H]([C@H](O)[C@H](C)C/C=C/c2ccc(CN3C(=O)C(C)=C(C)C3=O)cc2)N(C)C(=O)[C@H](C(C)C)N(C)C(=O)[C@H](CC(C)C)N(C)C(=O)[C@H](CC(C)C)N(C)C(=O)[C@@H](C)NC(=O)[C@H](C)NC(=O)[C@H](CC(C)C)N(C)C(=O)[C@H](C(C)C)NC(=O)[C@H](CC(C)C)N(C)C(=O)CN(C)C1=O,54.7%,82.4%,82.7%,97.7%,50.9%,54.8%,87.2%,78.7%
CC(Sc1ccccc1)C(=O)O (centres undefined),105%,96.5%,96.5%,102%,99.5%,88%,120%,107%
O=C(Nc1ccc2ccccc2c1)c1cc2ccccc2cc1O,83.3%,81.5%,103%,103%,65.9%,92.3%,107%,-36.8% (active)
COc1ccc(C/C(C)=C(/c2ccc(OCCN3CCCC3)cc2)c2ccc(OC(=O)NCc3ccccc3)cc2)cc1,51%,82.5%,73%,95.3%,30.7%,39.6%,87.8%,90.7%
C/C=C(\C)C(=O)N[C@H]1CC[C@]2(C)C3CC[C@@]4(C)C(CC[C@@H]4C(C)N(C)C)C3CCC2[C@H]1OC(C)=O (some centres undefined),-43.5% (active),-11% (active),-56.8% (active),-93% (active),-27% (active),-83.3% (active),-85.4% (active),-48.1% (active)
COc1cc(/C=C2\CCC/C(=C\c3cc(CN4CCCC4)c(O)c(OC)c3)C2=O)cc(CN2CCCC2)c1O,95.9%,49.2%,8.88% (active),25.8%,14.3%,-34.5% (active),52.3%,11.9%
CN(Cc1ccccc1)c1nc(Cl)c(C2CC(c3ccc(F)cc3)=NN2C=O)s1 (centres undefined),85.5%,113%,96.8%,101%,86.7%,86.9%,95.4%,93.2%
CCN(CC)CCCN1C(=O)c2c(c(C)c3c(oc4cc(OC)ccc43)c2C)C1=O,112%,98.8%,103%,87.3%,-14.7% (active),74.3%,98.1%,96.9%
COc1nc2ccc(C)cc2cc1/C=[N+](\[O-])c1ccccc1,66.5%,95.8%,96.9%,49.9%,58.6%,15.1%,98.2%,90.5%
Cc1ccc(-c2nc3nc(-c4ccccc4)nc(N4CCN(S(=O)(=O)c5ccccc5)CC4)c3o2)cc1,94.5%,64.5%,95.7%,92.9%,92.7%,65.2%,102%,104%
N=c1c2c(-c3ccccc3)c(-c3ccccc3)oc2ncn1NC(=O)c1cccnc1,96.2%,103%,104%,106%,98.5%,96.1%,118%,95.6%
COc1ccc(-c2nnc3n(C)c(=O)c4ccccc4n23)cc1O,30.2%,41.4%,-40.8% (active),23.9%,18.2%,13.1%,33.7%,24.2%
O=C(NCc1ccc(Cn2c(=O)sn(-c3ccc(Cl)cc3)c2=O)cc1)OCc1ccc2c(Cl)cc(Cl)c(O)c2n1,60.2%,60.6%,54.7%,49.3%,50.3%,29.3%,67.9%,23.5%
CN1CCCc2cc(/C=C3\SC(=S)N(C(Cc4ccc(O)cc4)C(=O)O)C3=O)ccc21 (centres undefined),87.1%,106%,103%,102%,94.5%,106%,93.6%,105%
S=c1nc(CS)[nH]c2ccccc12,109%,101%,101%,98.5%,79.6%,100%,110%,100%
C[C@]12CCc3c(ccc4cc(O)ccc34)[C@@H]1C[C@H](O)[C@@H]2O,98.8%,94.7%,99%,96.4%,132%,104%,109%,108%
CC/C(=C(/c1ccc(O)cc1)c1ccc(OCCN2CCCCCC2)cc1)c1ccc(Cl)cc1,51.9%,69.8%,81.1%,62.6%,13%,-53% (active),28.8%,38.2%
COc1ccc(-c2[nH]c3ccccc3c2-c2ccc(OC)cc2)cc1,41.1%,90.9%,-33.1% (active),37.1%,16.2%,24.4%,32.3%,16.6%
COC1=CC(=O)C(OC)=C(O)C1=O,89%,98.9%,101%,93.2%,91.5%,98.7%,101%,102%
